A number with no mark means an inactive call. For some assays here: Measured potencies and affinities stand elsewhere. The source made the active and inactive calls. Unless noted, the rule behind the calls is not given here.
How the values were obtained:
[1] = antimalarial activity against Dd2 strain (AID 2302;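 active = growth inhibition above 50% at the single 2 µM test dose, taken to imply half-maximal potency below 2 µM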;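 note: 0% = DMSO untreated growth and 100% = chloroquine plus artemisinin killed control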); conditions: P. falciparum Dd2 in RBCs, LDH growth readout, 72 h; at 2 µM; active compounds read high
[2] = human hepatoma cell viability loss – ATP luminescence, cytotoxicity control for P. falciparum antimalarial project, primary screen (AID 2303;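 active = inhibition above 50%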;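 note: 0% = DMSO wells and 100% = digitonin-killed cells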); conditions: HepG2 viability, 24-48 h, at 10 µM, active compounds read high
[3] = biological target: L-lactate dehydrogenase (Plasmodium falciparum (isolate CDC / Honduras)) (UniProt Q27743); assay: PfLDH activity inhibition – cell lysate, 3D7 strain, counter-screen for P. falciparum growth inhibition project (AID 2304);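 note: 0% = vehicle and 100% = reference inhibitor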; conditions: P. falciparum 3D7 crude extract, LDH APAD/NBT absorbance; at 2 µM; active compounds read high
[4] = inhibition of 3D7 malaria parasite growth – strain 3D7 (AID 2306);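 note: 0% = DMSO wells and 100% = chloroquine plus artemisinin control wells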; conditions: P. falciparum 3D7 erythrocytic growth, LDH absorbance, 72 h; at 2 µM; active compounds read high
[5] = biological target: Calcium-dependent protein kinase 1 (Plasmodium falciparum (isolate 3D7)) (UniProt P62344); assay: PfCDPK1 kinase inhibitors, biochemical, TCAMS library (AID 1159585; cut-off not given, nearly all actives have IC50 up to about 0.98 µM;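 note: inhibitors leave more ATP so luminescence rises with inhibition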); conditions: recombinant PfCDPK1, Kinase-Glo ATP depletion luminescence
[6] = biological target: Plasmodium falciparum protein kinase 6 (PK6, PF3D7_1337100) (UniProt Q8IDW1); assay: PfPK6 kinase inhibitors, biochemical, TCAMS library (AID 1159586); conditions: recombinant PfPK6, Kinase-Glo ATP depletion luminescence
[7] = biological target: Protein kinase 7 (PK7), Plasmodium falciparum 3D7 (PF3D7_0213400) (UniProt Q7YTF7); assay: inhibition of Plasmodium PK7 catalytic activity – biochemical, TCAMS antimalarial set, Kinase-Glo luminescence (AID 1159587); conditions: recombinant PfPK7, Kinase-Glo ATP depletion luminescence
[8] = biological target: Calcium-dependent protein kinase 4 (Plasmodium falciparum (isolate 3D7)) (UniProt Q8IBS5); assay: PfCDPK4 kinase inhibitors, biochemical, TCAMS library (AID 1159588; cut-off not given, nearly all actives have IC50 up to about 0.91 µM); conditions: recombinant PfCDPK4, Kinase-Glo ATP depletion luminescence
Chain of Calcium-dependent protein kinase 4 (Plasmodium falciparum (isolate 3D7)) (Q8IBS5 whole entry, looked up): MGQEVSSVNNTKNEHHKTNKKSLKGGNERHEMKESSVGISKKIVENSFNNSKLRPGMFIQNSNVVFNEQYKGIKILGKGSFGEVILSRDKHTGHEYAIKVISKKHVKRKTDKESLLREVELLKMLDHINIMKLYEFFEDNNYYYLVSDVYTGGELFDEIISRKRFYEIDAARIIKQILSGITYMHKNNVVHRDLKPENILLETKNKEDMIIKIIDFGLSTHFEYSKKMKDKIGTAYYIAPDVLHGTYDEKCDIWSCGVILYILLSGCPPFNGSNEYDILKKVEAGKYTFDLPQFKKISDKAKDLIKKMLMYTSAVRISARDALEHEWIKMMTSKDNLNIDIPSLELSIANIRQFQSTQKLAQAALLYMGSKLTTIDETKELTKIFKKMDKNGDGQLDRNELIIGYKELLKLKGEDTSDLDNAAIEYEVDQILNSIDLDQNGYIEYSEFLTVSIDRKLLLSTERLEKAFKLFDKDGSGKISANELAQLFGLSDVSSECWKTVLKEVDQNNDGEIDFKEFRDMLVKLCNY

Chain of L-lactate dehydrogenase (Plasmodium falciparum (isolate CDC / Honduras)) (Q27743 whole entry, looked up): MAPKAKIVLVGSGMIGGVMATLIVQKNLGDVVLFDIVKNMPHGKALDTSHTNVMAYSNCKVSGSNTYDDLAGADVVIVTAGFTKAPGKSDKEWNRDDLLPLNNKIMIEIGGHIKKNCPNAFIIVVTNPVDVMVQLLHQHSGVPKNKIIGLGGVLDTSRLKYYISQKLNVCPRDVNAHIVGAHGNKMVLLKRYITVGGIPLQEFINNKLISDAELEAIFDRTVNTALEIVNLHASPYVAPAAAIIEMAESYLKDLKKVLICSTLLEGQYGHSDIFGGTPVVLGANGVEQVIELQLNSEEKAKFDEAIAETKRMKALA
Chain of Protein kinase 7 (PK7), Plasmodium falciparum 3D7 (PF3D7_0213400) (Q7YTF7 1-343): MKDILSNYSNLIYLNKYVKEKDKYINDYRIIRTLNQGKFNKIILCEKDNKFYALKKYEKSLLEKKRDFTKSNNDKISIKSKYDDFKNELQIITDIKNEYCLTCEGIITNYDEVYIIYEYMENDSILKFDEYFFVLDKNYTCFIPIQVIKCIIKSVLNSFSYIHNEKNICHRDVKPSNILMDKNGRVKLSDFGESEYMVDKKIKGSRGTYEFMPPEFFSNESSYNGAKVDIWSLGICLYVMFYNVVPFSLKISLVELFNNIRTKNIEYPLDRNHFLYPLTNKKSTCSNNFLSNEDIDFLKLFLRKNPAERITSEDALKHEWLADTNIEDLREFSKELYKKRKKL
Chain of Plasmodium falciparum protein kinase 6 (PK6, PF3D7_1337100) (Q8IDW1 1-305): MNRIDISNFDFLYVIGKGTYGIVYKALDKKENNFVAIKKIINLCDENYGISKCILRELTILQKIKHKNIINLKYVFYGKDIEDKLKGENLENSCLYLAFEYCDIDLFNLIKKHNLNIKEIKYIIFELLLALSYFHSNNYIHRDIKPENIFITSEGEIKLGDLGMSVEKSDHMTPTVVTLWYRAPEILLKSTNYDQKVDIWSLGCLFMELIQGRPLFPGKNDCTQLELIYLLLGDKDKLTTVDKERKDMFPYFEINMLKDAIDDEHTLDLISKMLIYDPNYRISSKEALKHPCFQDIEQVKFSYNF
Chain of Calcium-dependent protein kinase 1 (Plasmodium falciparum (isolate 3D7)) (P62344 whole entry, looked up): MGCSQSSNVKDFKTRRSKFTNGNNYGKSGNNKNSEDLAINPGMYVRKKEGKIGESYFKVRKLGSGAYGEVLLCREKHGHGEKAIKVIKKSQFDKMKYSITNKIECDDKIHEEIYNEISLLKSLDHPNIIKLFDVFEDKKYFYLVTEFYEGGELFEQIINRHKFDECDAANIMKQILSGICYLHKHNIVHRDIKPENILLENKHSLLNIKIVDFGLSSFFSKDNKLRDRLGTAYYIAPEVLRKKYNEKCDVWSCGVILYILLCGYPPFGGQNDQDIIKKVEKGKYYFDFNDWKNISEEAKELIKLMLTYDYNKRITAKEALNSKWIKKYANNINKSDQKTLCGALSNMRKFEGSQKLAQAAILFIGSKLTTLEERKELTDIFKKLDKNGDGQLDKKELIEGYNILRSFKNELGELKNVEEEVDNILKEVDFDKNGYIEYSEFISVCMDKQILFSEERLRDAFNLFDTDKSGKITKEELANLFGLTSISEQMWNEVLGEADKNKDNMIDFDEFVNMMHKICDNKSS

Compound	growth inhibition [1]	inhibition [2]	inhibition [3] [%]	growth inhibition [4]	outcome [5]	outcome [6]	outcome [7]	outcome [8]
Cc1cccc2[nH]c(-c3ccc(-c4ccc(CN5CCCCC5)cc4)cc3)nc12	99% (active)	27%	-2	100% (active)	inactive	inactive	inactive	inactive
CS(=O)(=O)c1ccc(CCNCc2ccc(-c3ccc(CN(C(=O)c4ccc(Cl)nc4)C4CCN(Cc5ccccc5)CC4)cc3)nc2)cc1	70% (active)	24%	-2	93% (active)	inactive	inactive	inactive	inactive
CN1CCN(c2cc3c(cc2Cl)CCN3C(=O)Cc2ccc(NC(=O)Nc3cccc4ccccc34)cc2)CC1	18%	12%	-11	92% (active)	inactive	inactive	inactive	inactive
Cc1noc(C)c1-c1cccc(CNCc2cccc(-c3cccc(-c4nc5ccc(F)cc5[nH]4)c3)c2)c1	73% (active)	18%	3	103% (active)	inactive	inactive	inactive	inactive
Cc1cccc(CN2CCCN(Cc3ccc(C(=O)Nc4ccc(C)c(F)c4)cc3)CC2)c1	3%	47%	-4	85% (active)	inactive	inactive	inactive	inactive
Oc1ccc(-c2cc(-c3ccc(O)cc3)nc(-c3ccccc3)n2)cc1	97% (active)	0%	-1	96% (active)	inactive	inactive	inactive	inactive
O=C(c1cccc(-c2cccc(-c3nc4ccccc4[nH]3)c2)c1)N1CCCCC1CN1CCC(O)C1 (configuration not stated)	56% (active)	66% (active)	2	100% (active)	inactive	inactive	inactive	inactive
Cc1cc(NC(=O)Nc2ccc3nc(C)oc3c2)c2cc(Cl)ccc2n1	57% (active)	-10%	-2	100% (active)	inactive	inactive	inactive	inactive
O=C(/C=C/c1ccc(Cl)c(Cl)c1)NCCCCCN1CCC(NC(=O)Nc2ccc(Cl)c(Cl)c2)CC1	1%	23%	0	102% (active)	inactive	inactive	inactive	inactive
Oc1cccc(/C=N/Nc2ccnc3cc(Cl)ccc23)c1	95% (active)	-9%	0	104% (active)	inactive	inactive	inactive	inactive
CC(=O)N(Cc1nc(-c2cc(C(F)(F)F)cc(C(F)(F)F)c2)cs1)c1c(C)cccc1C	99% (active)	-2%	1	100% (active)	inactive	inactive	inactive	inactive
Cc1ccc(O)cc1Nc1ccnc2cc(-c3nccs3)ccc12	83% (active)	63% (active)	2	102% (active)	inactive	inactive	inactive	inactive
Cc1nc(-c2cccc(C(=O)Nc3cnc4ccccc4c3)c2)no1	12%	15%	-10	85% (active)	inactive	inactive	inactive	inactive
COc1ccc2nccc(NCC3(O)CCC(NCc4cc5c(cn4)OCCO5)CC3)c2n1 (configuration not stated)	23%	15%	-3	99% (active)	inactive	inactive	inactive	inactive
Cc1cc(C)cc(Oc2c(C(F)(F)F)oc3c(CN4CC(C)OC(C)C4)c(O)ccc3c2=O)c1 (configuration not stated)	54% (active)	5%	1	89% (active)	inactive	inactive	inactive	inactive
COc1ccc(OCCCON2C(N)=NC(N)=NC2(C)C)cc1	94% (active)	55% (active)	-3	97% (active)	inactive	inactive	inactive	inactive
CCN(CC)CCNc1ccnc2ccc3ccccc3c12	67% (active)	5%	6	100% (active)	inactive	inactive	inactive	inactive
Cc1occc1C(=O)Nc1nc(-c2ccccn2)nc2ccsc12	98% (active)	68% (active)	5	98% (active)	inactive	inactive	inactive	inactive
COc1cc(Nc2nccc(N3CCC(NC(=O)C4COc5ccccc5O4)C3)n2)cc(OC)c1OC (configuration not stated)	58% (active)	5%	5	90% (active)	inactive	inactive	inactive	inactive

Source: PubChem BioAssay
